Bioassay records as filed in PubChem BioAssay.
VP16 counter: counter-screen for ROR gamma inhibitors: Gal4-VP16 reporter | Drosophila S2 Gal4-VP16 UAS-luciferase, luminescence, 20 h | Potency, µM (titrated, usually from 53.6 µM), for the others: at the highest dose activity, negative = inhibition, usual class: inhibitors | 3.5% of 310,000 active;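 further: Gal4-VP16 expression switched on by copper sulfate through the metallothionein promoter; potency means the concentration at half of the fitted maximal effect; nearly all actives have a fitted effect of over 50% in size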
TDP1 cell noCPT: qHTS for Inhibitors of human tyrosyl-DNA phosphodiesterase 1 (TDP1): qHTS in cells in absence of CPT | DT40 Tdp1-/- hTDP1 cells, no CPT, ATP luminescence, 48 h | Potency, µM (highest dose often 46.2 µM), without a hit: at the highest dose activity change, negative = growth inhibition, most hits filed as inhibitors | 15% of 420,000 active; further: potency means the concentration at half of the fitted maximal effect; nearly all actives have a fitted effect of over 55% in size
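Growth kinetics read by CellTiter-Glo luminescence after ≥48 hr at 37 °C. Cells: DT40 Tdp1-/- stably carrying human TDP1, 400 per well, compound exposure in the absence of CPT (DMSO vehicle).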
ELG1 DNA repair: blocks ELG1-dependent DNA repair in HEK293T cells; HEK293T ELG1-luciferase reporter, luminescence, 16 h; DNA damage induced by 5-fluorouridine; Potency, µM (highest dose often 46.1 µM), without a hit: at the highest dose activity change, negative = inhibition, actives largely listed as inhibitors; 2.3% of 330,000 active; further: potency means the concentration at half of the fitted maximal effect; nearly all actives have a fitted effect of over 55% in size
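In this reporter screen, reduction of luminescence relative to DMSO vehicle indicated activity. Compounds and 5-fluorouridine were added together to 2,000 cells per well, incubated for 16 hr at 37 °C, then developed with ONE-Glo.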
TDP1 cell CPT: DT40-hTDP1 cell growth loss with CPT; Potency, µM (top dose mostly 46.2 µM), inactives show top-dose activity change, negative = growth inhibition, actives largely listed as inhibitors; chicken DT40 Tdp1-/-;hTDP1 cells + 20 nM CPT, ATP luminescence, 48 h; 12% of 420,000 active; further: potency means the concentration at half of the fitted maximal effect; nearly all actives have a fitted effect of over 55% in size
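Chicken DT40 Tdp1-/- cells stably complemented with human TDP1 were seeded at 400 cells/well in medium containing 20 nM camptothecin, exposed to pin-transferred compounds, and grown at 37 °C for at least 48 hr. Viability was read as ATP luminescence.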
RORg inh: inhibitors of mouse ROR gamma transcriptional activity. AID 2551. Drosophila S2 Gal4-RORgamma UAS-luciferase reporter, 20 h. Potency, µM (top dose mostly 53.6 µM), without a hit: top-dose activity change, negative = inhibition, actives largely listed as inhibitors. 5.4% of 310,000 active. P51450; further: potency means the concentration at half of the fitted maximal effect; nearly all actives have a fitted effect of over 60% in size
Target sequence (P51450 whole entry, looked up, the tested form may be a part): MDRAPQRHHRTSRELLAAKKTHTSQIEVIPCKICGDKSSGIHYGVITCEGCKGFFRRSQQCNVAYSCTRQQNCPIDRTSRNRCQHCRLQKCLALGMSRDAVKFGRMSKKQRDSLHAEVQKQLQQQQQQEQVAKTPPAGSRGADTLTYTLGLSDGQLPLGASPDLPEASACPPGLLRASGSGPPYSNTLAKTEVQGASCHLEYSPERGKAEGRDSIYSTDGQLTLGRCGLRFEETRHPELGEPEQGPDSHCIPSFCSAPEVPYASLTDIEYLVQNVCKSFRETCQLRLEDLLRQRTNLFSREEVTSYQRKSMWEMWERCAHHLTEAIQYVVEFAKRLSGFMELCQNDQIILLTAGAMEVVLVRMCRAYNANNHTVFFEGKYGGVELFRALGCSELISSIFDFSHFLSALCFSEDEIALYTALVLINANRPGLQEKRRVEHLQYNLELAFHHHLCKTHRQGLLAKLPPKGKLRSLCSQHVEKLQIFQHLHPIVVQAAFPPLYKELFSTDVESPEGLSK
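Using a luciferase readout, inhibitors were identified by reduced reporter activity in Drosophila cells coexpressing a copper-inducible Gal4–ROR gamma fusion and UAS-driven Photinus luciferase, incubated 20 hr after 700 uM copper sulfate.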
IL-1B inflam inh: inhibitors of inflammasome signaling (IL-1 beta secretion). AID 743279. activity change, % at 57.5 µM. 4.7% of 360,000 active. THP-1 LPS/ATP IL-1B secretion, AlphaLISA, 16 h; hits give low values; in the data active means activity change below about -50%; inconclusive means mostly about -30% to -49%
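THP-1 cells pretreated 1 hr with compounds (up to 57.5 uM final), then stimulated with LPS (250 ng/mL final) plus ATP (1.25 mM final); secreted IL-1B measured by AlphaLISA after 16 hr, decreased signal indicating inhibition.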
* marks the source's active call; other numbers are inactive results; ! = not active in a repeat; [ ] = another dose, or the depositor's remark. In the library only some 21% were active in any assay of this set; here they are far more common. Unless noted, the call rests on the fitted dose curve; in most records, active means well fitted curve in the direction sought with a large enough effect; inconclusive means small, poorly fitted or top-dose-only effect, or another doubt; inactive means no such curve, though single readings can be large; an effect the other way counts as inactive or inconclusive. On the % scale 0 is the no-effect control and ±100 the full control effect.

Results for COc1cc2c(cc1OC)C(C)N(C(=O)CCNC(=O)c1ccccc1)CC2 (stereo not drawn) ?
VP16 counter: 1%; TDP1 cell noCPT: 28%; ELG1 DNA repair: 0%; TDP1 cell CPT: -1%; RORg inh: -16%; IL-1B inflam inh: -11

Results for O=[N+]([O-])c1cc([N+](=O)[O-])c2c(=Nc3ccccc3)n(-c3ccccc3)n(O)c2c1 ?
VP16 counter: inconclusive; TDP1 cell noCPT: 10µM*; ELG1 DNA repair: -6%; TDP1 cell CPT: 3.3µM*; RORg inh: 13µM*; IL-1B inflam inh: -25

How did O=C(NC(=S)NNC(=O)c1ccccc1F)c1cccnc1 do in these assays?
VP16 counter: inconclusive; TDP1 cell noCPT: inconclusive; ELG1 DNA repair: -7%; TDP1 cell CPT: inconclusive; RORg inh: 11µM*; IL-1B inflam inh: 38

Results for O=C(Cn1cc(C(F)(F)F)ccc1=O)N1CCN(S(=O)(=O)c2ccccc2)CC1 ?
VP16 counter: -2%; TDP1 cell noCPT: -12%; ELG1 DNA repair: -18%; TDP1 cell CPT: -13%; RORg inh: 3%; IL-1B inflam inh: 10

What do the screens show for `CCCCCCCCCCCCCCCC(=O)NCC(=O)O`?
VP16 counter: 1%; RORg inh: 17%

How did COc1cc(C(=S)N2CCCC2)cc(OC)c1OS(=O)(=O)c1ccc(NC(C)=O)cc1 do in these assays?
VP16 counter: 6%; TDP1 cell noCPT: inconclusive; ELG1 DNA repair: -26%; TDP1 cell CPT: inconclusive; RORg inh: 36%; IL-1B inflam inh: -5

What do the screens show for `CC(C)OCCCn1c(=O)c2ccccc2n2c(-c3cc(Cl)ccc3O)nnc12`?
TDP1 cell noCPT: 18µM*; TDP1 cell CPT: inconclusive

How did CC1CN(C(=O)COC(=O)c2ccc(F)cc2Cl)CC(C)O1 (stereo not drawn) do in these assays?
VP16 counter: -6%; TDP1 cell noCPT: 1%; ELG1 DNA repair: 22%; TDP1 cell CPT: 26%; RORg inh: 4%; IL-1B inflam inh: 24

What do the screens show for `COc1ccc(C(=O)Oc2cccc(Nc3ncnc4ccccc34)c2)cc1OC`?
VP16 counter: inconclusive; TDP1 cell noCPT: 18µM*; ELG1 DNA repair: 16µM*; TDP1 cell CPT: inconclusive; RORg inh: -9%; IL-1B inflam inh: 0

How did COc1ccc2nc3sc(C(=O)N4CCN(c5ccccc5)CC4)cc3cc2c1 do in these assays?
TDP1 cell noCPT: -5%; TDP1 cell CPT: 11%

Results for COc1cc(C(=O)OCC(=O)N2c3ccccc3NC(=O)C2(C)C)ccc1OCC(C)C ?
TDP1 cell noCPT: inconclusive; ELG1 DNA repair: inconclusive; TDP1 cell CPT: inconclusive; IL-1B inflam inh: -81*

Results for COc1ccc(S(=O)(=O)N2CCCCCC2)cc1C(=O)OCC(=O)NC1CCS(=O)(=O)C1 (stereo not drawn) ?
TDP1 cell noCPT: 18%; ELG1 DNA repair: 15%; TDP1 cell CPT: -4%; IL-1B inflam inh: 6

Results for Cc1cc(C(=O)C(C)OC(=O)C2=NNC(=O)CC2)c(C)n1-c1ccc(OC(F)F)cc1 (stereo not drawn) ?
VP16 counter: 0%; TDP1 cell noCPT: 21µM*; ELG1 DNA repair: 2%; TDP1 cell CPT: inconclusive; RORg inh: inconclusive; IL-1B inflam inh: -10

What do the screens show for `COc1cc(C(=O)NCCC(c2ccccc2)c2ccccc2)cc(OC)c1OC`?
VP16 counter: 22%; TDP1 cell noCPT: inconclusive; ELG1 DNA repair: inconclusive; TDP1 cell CPT: inconclusive; RORg inh: 37%; IL-1B inflam inh: -1

What do the screens show for `CCNC(=O)C1(C)CCCN(C(=O)Cc2ccc(OC)c(OC)c2)C1` (stereo not drawn)?
TDP1 cell noCPT: -12%; TDP1 cell CPT: 4%; IL-1B inflam inh: 4

How did OC(CN1CCC(Cc2ccccc2)CC1)c1ccccc1 (stereo not drawn) do in these assays?
VP16 counter: 2%; TDP1 cell noCPT: 0%; ELG1 DNA repair: 1%; TDP1 cell CPT: -5%; RORg inh: 11%; IL-1B inflam inh: 0

How did COC(=O)CN1C(=O)C(O)(CC(=O)c2ccccc2)c2ccccc21 (stereo not drawn) do in these assays?
VP16 counter: 9%; TDP1 cell noCPT: inconclusive; ELG1 DNA repair: 12%; TDP1 cell CPT: inconclusive; RORg inh: -3%; IL-1B inflam inh: -2

Results for CCOC(=O)c1[nH]c2ccccc2c1NC(=O)c1ccc(C)c(C)c1 ?
TDP1 cell noCPT: inconclusive; TDP1 cell CPT: -18%

How did CC1=NN(C(=O)c2ccc(Cn3ccc([N+](=O)[O-])n3)cc2)C(O)(C(F)(F)F)C1 (stereo not drawn) do in these assays?
VP16 counter: 13µM*; TDP1 cell noCPT: -5%; ELG1 DNA repair: -4%; TDP1 cell CPT: -19%; RORg inh: 10µM*; IL-1B inflam inh: 6

How did CC(CNCCCn1ccc(NC(=O)OCc2ccccc2)nc1=O)c1ccccc1 (stereo not drawn) do in these assays?
TDP1 cell noCPT: inconclusive; TDP1 cell CPT: 23µM*; IL-1B inflam inh: inconclusive

Results for CCCCNc1c(C(=O)OCC)c(C)nc2c1cnn2CC ?
VP16 counter: inconclusive; TDP1 cell noCPT: 21µM*; TDP1 cell CPT: 13µM*; RORg inh: 32µM*!; IL-1B inflam inh: 1

What do the screens show for `O=C(CCc1nnc(CCCCc2ccccc2)o1)NCCc1cccnc1`?
VP16 counter: 8%; TDP1 cell noCPT: -12%; ELG1 DNA repair: 10%; TDP1 cell CPT: -2%; RORg inh: 9%; IL-1B inflam inh: 1

Results for C[C@@H]1COc2cc(N3CCN(Cc4ccccc4F)CC3)ccc2S(=O)(=O)N1 ?
TDP1 cell noCPT: -12%; TDP1 cell CPT: -1%; IL-1B inflam inh: 39

What do the screens show for `Cc1ccc(Nc2c(-c3ccc(C)o3)nc3cccc(C)n23)cc1`?
TDP1 cell noCPT: 11µM*; TDP1 cell CPT: 11µM*

What do the screens show for `COC(=O)C/C=C\[C@@H](C)[C@@H](/C=N\OC[C@@H]1O[C@H](c2ccccc2)C=C[C@@H]1Oc1ccc(OC)cc1)OC`?
VP16 counter: 17%[10 µM]; RORg inh: -6%[10 µM]

How did CS(=O)(=O)c1ccc([C@@H](O)[C@@H](COC(=O)CN)NC(=O)C(Cl)Cl)cc1 do in these assays?
VP16 counter: -6%; TDP1 cell noCPT: 3.8µM*; TDP1 cell CPT: 6.7µM*; RORg inh: 25%
